This is an account of results in PubChem BioAssay (Tox21).

Results filed as inconclusive are left out. Unmarked numbers belong to inactive results. Activity calls are given as the source filed them. The call rests on the fitted dose curve; in most records, active means well fitted cell-killing curve with a large enough effect in the repeat runs; inconclusive means weak or mixed curves, or effect the other way; inactive means flat fitted curve, though single readings scatter.
On the % scale 0 is the no-effect control and ±100 the full control effect; potency means the concentration at half of the fitted maximal effect.

The assay in a line: qHTS assay to identify small molecule antagonists of the androgen receptor (AR) signaling pathway using the MDA cell line in the presence of 0.5 nM R1881 - cell viability counter screen (AID 1259242). Further: nearly all actives have a fitted effect of over 45% in size. To be noted: MDA-kb2 viability, CellTiter-Fluor protease fluorescence, 16 h; series mostly up to 92.4 µM; viability change, negative = cytotoxic: at the top concentration. An excerpt: U.S. Tox21 Program National Center for Advancing Translational Sciences [NCATS] NIH Chemical Genomics Center [NCGC] U.S. Environmental Protection Agency [EPA] National Institutes of Environmental Health Sciences [NIEHS] National Toxicology Program [NTP] U.S. Food and Drug Administration [FDA] Tox21 Assay Overview: Androgen receptor (AR) is an important member of the nuclear receptor family. Its signaling plays a critical role in AR-dependent prostate cancer and other androgen related diseases. Considerable attention has been given in the past decades to develop methods to study and screen for the environmental chemicals that have the potential to interfere with metabolic homeostasis, reproduction, developmental and behavioral functions. Therefore AR binding assay for screening androgen antagonists can be used to identify potential endocrine disruptors. MDA-kb2 cells (from ATCC, deposited by Wilson et al.) were used to screen for AR inhibitors against Tox21 compound libraries. These cells are human breast carcinoma cells that were stably transfected with a luciferase reporter gene under control of the MMTV promoter that contains response elements for both androgen receptor (AR) and glucocorticoid receptor (GR). The current screening for identification of AR inhibitors against Tox21 libraries used lower concentration of (0.5 nM) R1881 as a stimulator. The cytotoxicity of the Tox21 compound libraries against MDA-kb2 cell line was tested by measuring live-cell protease activity using CellTiter-Fluor assay in the same wells.
Tox21 Assay Protocol Summary: MDA-kb2 cells (cells cultured without CO2) were dispensed at 3,000 cells/well in 4 uL of culture medium into white wall/solid-bottom 1536-well plates (Corning Life Sciences, Corning, NY) using a Multidrop Combi (ThermoFisher Scientific, Waltham, MA) dispenser. After the assay plates were incubated at a 37C and 0% CO2 for 5 hr, 23 nL of compounds dissolved in DMSO, positive controls or DMSO only was transferred to the assay plate by a Pintool station (Kalypsys, San Diego, CA). The transfer of compounds was followed by the addition of 1 uL of 0.5 nM (final concentration) agonist (R1881)/culture medium using a Flying Reagent Dispenser (FRD, Aurora Discovery, San Diego, CA). The plates were incubated at 37C and 0% CO2 for 16 hr. For cytotoxicity assay, 1 uL of CellTiter-Fluor reagent (Promega Corporation, Madison, WI) was added to each well using the FRD and after 30 min incubation at 37C and 0% CO2, The fluorescence intensity was measured using ViewLux plate reader (PerkinElmer, Shelton, CT).
For the molecule `O=[N+]([O-])c1cccc(C(F)(F)F)c1`, the “viability change, negative = cytotoxic” value is 4.54%.

On to `CC(CCc1ccccc1)NCC(O)c1ccc(O)c(C(N)=O)c1` (stereo not given), for which the “viability change, negative = cytotoxic” value is -10.3%.

For `CC(C(=O)O)c1ccc2c(c1)[nH]c1ccc(Cl)cc12` (stereo not given), the “viability change, negative = cytotoxic” value was -3.3% [at 42.5 µM].

In the case of `COc1ccc(-c2coc3cc(O)ccc3c2=O)cc1`, the “viability change, negative = cytotoxic” value was 0.109%.

As for `CCCCCCCC`, the “viability change, negative = cytotoxic” value was 2.49%.

For `O=C(/C=C/c1ccccc1)OC/C=C/c1ccccc1`, the “viability change, negative = cytotoxic” value was 4.58%.

Regarding `CC(C)OC(=O)C(O)(CC(=O)O)CC(=O)O`, the “viability change, negative = cytotoxic” value was 0.64%.

Take `Cc1c(N)cccc1C(F)(F)F`: the “viability change, negative = cytotoxic” value was 6.55% [at 42.5 µM].

In the case of `O=[N+]([O-])c1ccc(O)cc1C(F)(F)F`, the Potency was 27.3 µM (active).

On to `OC[C@H]1O[C@H](O[C@H]2O[C@H](CO)[C@@H](O)[C@H](O)[C@H]2O)[C@H](O)[C@@H](O)[C@@H]1O`, for which the “viability change, negative = cytotoxic” value was 1.28%.

On to `CCCC(=O)OCOC(=O)C1=C(C)NC(C)=C(C(=O)OC)C1c1cccc(Cl)c1Cl` (stereo not given), for which the “viability change, negative = cytotoxic” value is 2.59% [at 42.5 µM].

As for `COC(C)=O`, the “viability change, negative = cytotoxic” value was 2.61%.

Regarding `Cc1ccc(N/N=c2\c(=O)cc/c(=N\Nc3ccc(S(=O)(=O)O)cc3)c2=O)c(C)c1`, the Potency is 48.6 µM (active).

Regarding `O=C(O)c1cc(=O)c2ccccc2o1`, the “viability change, negative = cytotoxic” value is 5.81% [at 42.5 µM].

As for `CC1(C)[C@@H](O)CC[C@]2(C)[C@H]3C(=O)C=C4[C@@H]5C[C@@](C)(C(=O)O)CC[C@]5(C)CC[C@@]4(C)[C@]3(C)CC[C@@H]12`, the “viability change, negative = cytotoxic” value was -3.43%.

As to `C#C[C@]1(O)CC[C@H]2[C@@H]3[C@H](C)CC4=C(CCC(=O)C4)[C@H]3CC[C@@]21C`, the “viability change, negative = cytotoxic” value is -2.96% [at 42.5 µM].

For `Cc1ccc(O)c(N)c1`, the “viability change, negative = cytotoxic” value is -4.71%.

Consider `C/C=C/C=C/COC(=O)C(C)C`, for which the “viability change, negative = cytotoxic” value is -12.6%.

Take `Nc1nc(N)nc(-c2cc(Cl)ccc2Cl)n1`: the “viability change, negative = cytotoxic” value was -2.84% [at 42.5 µM].

Consider `OC12N=C(c3ccccc3)SC1Cc1cc(Cl)ccc12` (stereo not given), for which the “viability change, negative = cytotoxic” value is -10.8%.

For the molecule `O=C(c1ccc(O)c(O)c1)c1ccc(O)cc1O`, the “viability change, negative = cytotoxic” value is -22.7%.

Turning to `Cc1nc2n(c(=O)c1CCN1CCC(c3noc4cc(F)ccc34)CC1)CCCC2`, the “viability change, negative = cytotoxic” value was 0.104% [at 42.5 µM].

With `Cc1c(C)c2c(c(C)c1OC(=O)c1cccnc1)CC[C@@](C)(CCC[C@H](C)CCC[C@H](C)CCCC(C)C)O2`, the “viability change, negative = cytotoxic” value was 4.75% [at 42.5 µM].

On to `c1ccc(SSc2ccccc2)cc1`, for which the “viability change, negative = cytotoxic” value is -2.74%.

For `O=C(O)Cc1ccccc1Nc1c(Cl)cccc1Cl`, the Potency entry was “inactive”.

`C[C@H]1NCc2cc(-c3ccc4c(=O)c(C(=O)O)cn(C5CC5)c4c3OC(F)F)ccc21`: the viability change, negative = cytotoxic was -0.218% [at 19 µM].

In the case of `O=C(Oc1ccccc1)Oc1ccccc1`, the “viability change, negative = cytotoxic” value was -1.35%.

Take `CC(N=C(NC#N)Nc1ccncc1)C(C)(C)C` (stereo not given): the “viability change, negative = cytotoxic” value was 7.85% [at 42.5 µM].

As for `CCCCCC(C)OC(=O)COc1ccc(Cl)c2cccnc12` (stereo not given), the “viability change, negative = cytotoxic” value was 3.42%.

Regarding `CCC(CC)C(C)CCOC(C)=O` (stereo not given), the “viability change, negative = cytotoxic” value was 0.299%.

`Cc1cccc(C)c1NC(=O)c1ccc(N)cc1`: the “viability change, negative = cytotoxic” value was -2.97% [at 42.5 µM].

For the molecule `CC(=O)Oc1cc2c(s1)CCN(C(C(=O)C1CC1)c1ccccc1F)C2` (stereo not given), the “viability change, negative = cytotoxic” value is -0.134% [at 42.5 µM].

Take `C#C[C@]1(OC(C)=O)CC[C@H]2[C@@H]3CCC4=C[C@@H](OC(C)=O)CC[C@@H]4[C@H]3CC[C@@]21C`: the “viability change, negative = cytotoxic” value was -7.65% [at 42.5 µM].

As for `CCOC(=O)c1ccc(C2CCC(NC[C@H](O)COc3ccc(O)c(NS(C)(=O)=O)c3)CC2)cc1` (stereo not given in full), the “viability change, negative = cytotoxic” value was -9.74%.

Take `C#C[C@]1(OC(C)=O)CC[C@H]2[C@@H]3CCC4=C/C(=N/O)CC[C@@H]4[C@H]3CC[C@@]21CC`: the “viability change, negative = cytotoxic” value is -6.8% [at 42.5 µM].

In the case of `CCCCCCCCCCC[C@@H](C[C@@H]1OC(=O)[C@H]1CCCCCC)OC(=O)[C@H](CC(C)C)NC=O`, the “viability change, negative = cytotoxic” value was -2.6% [at 42.5 µM].

Consider `CCCCCCOC(=O)C(C)CC` (stereo not given), for which the “viability change, negative = cytotoxic” value is 4.28%.

Take `CC(=O)[C@H]1CC[C@H]2[C@@H]3CCC4=CC(=O)CC[C@]4(C)[C@H]3CC[C@]12C`: the “viability change, negative = cytotoxic” value was -19.4%.

Take `O=S(=O)(O)c1ccc(N=Nc2c(O)ccc3ccccc23)cc1`: the Potency is 30.6 µM (active).

On to `[Cl][Pt-2]([Cl])([Cl])[Cl]`, for which the “viability change, negative = cytotoxic” value was -5.17%.
